Structures can show the parent of a compound that is named as a salt.
The compounds below were run on Saccharomyces cerevisiae BY4741 SeMeCo community (assay: z-score of subpopulation abundance vs DMSO median, subpopulation auxotrophic for HM; higher = larger share of this subpopulation than in DMSO controls). Details: 10 µM; 24 h; SM minimal medium; subpopulation (auxotrophy): HM.
Protocol: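 Fluorescent four-plasmid SeMeCo (self-establishing metabolically cooperating S. cerevisiae BY4741 community; plasmids pH-mRuby2, pL-mWasabi, pU-eCFP, pM-TagRFP657) was grown 24 h in minimal SM medium with each Selleck FDA-approved drug at 10 µM in 384-well plates. Cells were fixed and imaged by high-content confocal microscopy. For each auxotrophic subpopulation (and the prototroph), a z-score gives the deviation from the DMSO vehicle-control population median.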

Row | Compound | z-score of subpopulation abundance
1 | Cc1nccn1CC1CCc2c(c3ccccc3n2C)C1=O (stereo not given) [Ondansetron Hydrochloride Dihydrate] | -0.61
2 | CCC(=O)NS(=O)(=O)c1ccc(-c2c(-c3ccccc3)noc2C)cc1 [Parecoxib] | 0.95
3 | Nc1ccc(/N=N/c2ccccc2)c(N)n1 [Phenazopyridine HCl] | 0.02
4 | Fc1ccc([C@@H]2CCNC[C@H]2COc2ccc3c(c2)OCO3)cc1 [Paroxetine mesylate] | -0.77
5 | COc1cc(NS(=O)(=O)c2ccc(N)cc2)nc(OC)n1 [SulfadiMethoxine sodium] | 0.06
6 | CCCCCCCCCCCCCCCC[N+](C)(C)C [Cetrimonium Bromide (CTAB)] | 10.1
7 | O=S1(=O)CCN(CN2CCS(=O)(=O)NC2)CN1 [Taurolidine] | -1.08
8 | Nc1nc(/C(=C/CC(=O)O)C(=O)N[C@@H]2C(=O)N3C(C(=O)O)=CCS[C@H]23)cs1 [Ceftibuten dihydrate] | -0.56
9 | CNS(=O)(=O)CCc1ccc2[nH]cc(C3CCN(C)CC3)c2c1 [Naratriptan HCl] | -0.44
10 | Oc1c(I)cc(Cl)c2cccnc12 [Clioquinol] | 37.7
11 | CCCCCC(=O)O[C@]1(C(C)=O)CC[C@H]2[C@@H]3CCC4=CC(=O)CC[C@]4(C)[C@H]3CC[C@@]21C [Hydroxyprogesterone caproate] | 1.31
12 | CO/N=C(\C(=O)N[C@@H]1C(=O)N2C(C(=O)O)=C(CSc3nc(=O)c(O)nn3C)CS[C@H]12)c1csc(N)n1 [Ceftriaxone Sodium Trihydrate] | -1.19
13 | O=C1CN2Cc3c(ccc(Cl)c3Cl)N=C2N1 [Anagrelide HCl] | -0.37
14 | OCCN1CCN(CCCN2c3ccccc3Sc3ccc(Cl)cc32)CC1 [Perphenazine] | 0.07
15 | COc1ccc(CNc2nc(N3CCC[C@H]3CO)ncc2C(=O)NCc2ncccn2)cc1Cl [Avanafil] | 0.22
16 | COC(=O)Nc1nc2cc(C(=O)c3ccccc3)ccc2[nH]1 [Mebendazole] | 1.02
17 | OC(c1ccccc1)(c1ccccc1)C12CC[N+](CCOCc3ccccc3)(CC1)CC2 [Umeclidinium bromide] | -0.29
18 | Cc1cc(O)cc(C)c1Cl [Chloroxylenol] | 0.32
19 | Cc1nc(C)c(Cl)c(O)c1Cl [Clopidol] | -0.62
20 | COc1ccc2c3c1O[C@H]1C[C@@H](O)C=C[C@@]31CCN(C)C2 [Galanthamine] | 1.76

Row | Compound | z-score of subpopulation abundance
21 | Oc1c(Br)cc(Br)c2cccnc12 [Broxyquinoline] | 27.7
22 | CN(C)CCC=C1c2ccccc2C=Cc2ccccc21 [Cyclobenzaprine HCl] | -0.88
23 | C[N+]1(C)[C@@H]2CC[C@H]1C[C@@H](OC(=O)C(O)c1ccccc1)C2 (stereo not given in full) [Homatropine Methylbromide] | -0.7
24 | C[C@@H](c1ncncc1F)[C@](O)(Cn1cncn1)c1ccc(F)cc1F [Voriconazole] | 10.2
25 | CN(C)CCc1c[nH]c2ccc(C[C@H]3COC(=O)N3)cc12 [Zolmitriptan] | -1.06
26 | CCCC1CC(C(=O)NC(C(C)Cl)C2OC(SC)C(O)C(O)C2O)N(C)C1 (stereo not given) [Clindamycin alcoholate] | 0.91
27 | C[N+](C)(C)CCOC(=O)CCC(=O)OCC[N+](C)(C)C [Succinylcholine Chloride Dihydrate] | 0.1
28 | CN(C)CCCN1c2ccccc2CCc2ccc(Cl)cc21 [Clomipramine HCl] | 0.1
29 | COc1cc(NS(=O)(=O)c2ccc(N)cc2)ncn1 [Sulfamonomethoxine] | -1.46
30 | CCn1cc(C(=O)O)c(=O)c2ccc(C)nc21 [Nalidixic acid] | -1.62
31 | CC1(C)S[C@@H]2[C@H](NC(=O)[C@H](NC(=O)N3CCN(S(C)(=O)=O)C3=O)c3ccccc3)C(=O)N2[C@H]1C(=O)O [Mezlocillin Sodium] | -0.71
32 | CO[C@H]1C[C@@H]2CC[C@@H](C)[C@@](O)(O2)C(=O)C(=O)N2CCCC[C@H]2C(=O)O[C@H]([C@H](C)C[C@@H]2CC[C@@H](OP(C)(C)=O)[C@H](OC)C2)CC(=O)[C@H](C)/C=C(\C)[C@@H](O)[C@@H](OC)C(=O)[C@H](C)C[C@H](C)/C=C/C=C/C=C/1C [Ridaforolimus (Deforolimus, MK-8669)] | 20.9
33 | CC(C)Cc1ccc(C(C)C(=O)O)cc1 (stereo not given) [Ibuprofen Lysine] | -1.04
34 | CCOC(=O)c1ccc(O)cc1 [Ethylparaben] | -0.62
35 | C[C@@H](NCCCc1cccc(C(F)(F)F)c1)c1cccc2ccccc12 [Cinacalcet HCl] | 0.25
36 | CCn1cc(C(=O)O)c(=O)c2cc(F)c(N3CCNCC3)nc21 [Enoxacin] | -1.07
37 | NC(=O)c1ncn([C@@H]2O[C@H](CO)[C@@H](O)[C@H]2O)n1 [Ribavirin] | -0.41
38 | COCCCN1CCC(NC(=O)c2cc(Cl)c(N)c3c2OCC3)CC1 [Prucalopride Succinate] | 0.63
39 | CCOc1cc(N)c(Cl)cc1C(=O)NCC1CN(Cc2ccc(F)cc2)CCO1 (stereo not given) [Mosapride Citrate] | 0.32
40 | CCC[C@@H]1C[C@@H](C(=O)N[C@@H]([C@H]2O[C@H](SC)[C@H](O)[C@@H](O)[C@H]2O)[C@@H](C)O)N(C)C1 [Lincomycin Hydrochloride Monohydrate] | -0.07
